Screening results as filed in PubChem.
FAS TE block – FAS thioesterase domain inhibitors, primary screen, biochemical, fluorescence intensity, uHTS; Fatty acid synthase (Homo sapiens), P49327; hit rate 0.67% among 360,000; recombinant FAS-TE, OMFH fluorogenic substrate, fluorescence endpoint; inhibition, % at 15 µM;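 active = compounds whose normalised, plate-corrected inhibition of enzyme fluorescence in the single-dose primary screen is 50% or more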
ADAM17 inh – ADAM17 inhibitors, primary screen, biochemical, QFRET; recombinant ADAM17, EDANS/DABCYL FRET peptide cleavage; inhibition, % at 6.95 µM; hit rate 0.83% among 370,000; AID 720648, 2013;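 active = inhibition above the mean of compounds lying between control limits plus 3 SD, set per campaign, cut at about 8.5% in these data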
NR3A LBD binder – binders of NR3A ligand-binding domain, primary screen, biophysical, differential scanning fluorimetry, uHTS; AID 1259313, 2017; Glutamate receptor ionotropic, NMDA 3A (GRIN3A) ligand-binding domain; NR3A LBD differential scanning fluorimetry, Tm shift; 0% = protein alone, 100% = glycine-bound protein; hit rate 2.5% among 340,000; Tm shift relative to glycine control, % at 25 µM;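 active = melting temperature shift of at least 10% of the positive control shift, at one fixed dose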
ADAM10 inh – human ADAM10 inhibitors, primary screen, biochemical, QFRET, HTS; inhibition, % at 7 µM; hit rate 0.62% among 370,000; recombinant ADAM10, EDANS/DABCYL FRET peptide cleavage, 3 h; AID 720582, 2013; Disintegrin and metalloproteinase domain-containing protein 10 (Homo sapiens), O14672;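 active = inhibition above a per-campaign cutoff equal to the mean of compounds falling between control-based bounds plus 3 SD, cut at about 20% in these data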
aDG glyco act – activators of alpha-DG glycosylation, primary screen, uHTS, Pro5-aDG cells, AlphaScreen. alpha-DG glycosylation AlphaScreen (IIH6); 0% Pro5, 100% B10-LARGE cell signal. activation, % at 10 µM. hit rate 0.22% among 360,000;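 active = activation of at least 8% versus controls, or a plate z-score of at least 8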;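 also: Pro5 are CHO cells carrying HIG-tagged alpha-DG that lacks glycosylation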
ADAM10 confirm – human ADAM10 inhibitors, confirmation, biochemical, QFRET, triplicate. inhibition, % at 6.95 µM. shares compounds with ADAM10 inh. ADAM10 QFRET peptide cleavage, EDANS fluorescence. hit rate 1% among 2,100;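 active = inhibition above about 20% chosen separately for each screening run, limit read from the data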
ADAM17 counter – ADAM17 inhibitors, counter-screen for ADAM10 exosite inhibitor project, biochemical, QFRET, high throughput. hit rate 0.5% among 2,100. ADAM17 QFRET peptide cleavage, EDANS fluorescence. inhibition, % at 6.95 µM. shares compounds with ADAM10 inh. AID 743214, 2013;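 active = mean triplicate inhibition above the solvent-only control wells' mean plus 3 SD, cut at about 12% in these data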
ADAM10 counter – ADAM10 inhibitors, counter-screen for ADAM17 exosite inhibitor project, biochemical, FRET, human ADAM10; inhibition, % at 6.95 µM; AID 743256, 2014; hit rate 47% among 2,900; recombinant ADAM10, EDANS/DABCYL FRET peptide cleavage, 3 h; shares compounds with ADAM17 inh;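 active = mean inhibition over the triplicate runs exceeds the activity threshold set in the earlier primary screen, cut at about 20% in these data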
ADAM17 confirm – ADAM17 inhibitors, hit retest, confirmation, biochemical, QFRET peptide cleavage. shares compounds with ADAM17 inh. recombinant ADAM17, EDANS/DABCYL QFRET peptide cleavage. inhibition, % at 6.95 µM. hit rate 65% among 2,900. AID 743257, 2014;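 active = mean inhibition across replicates above the hit cutoff set in the primary screen, cut at about 8.5% in these data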
A number is an active result; . = inactive; / = no result shown. The list is not random: actives were taken first. Their share in the collection is about 4%.

SMILES | FAS TE block | ADAM17 inh | NR3A LBD binder | ADAM10 inh | aDG glyco act | ADAM10 confirm | ADAM17 counter | ADAM10 counter | ADAM17 confirm
O=C(Cc1ccccc1)Nc1ccccc1Sc1ccccc1 | . | . | . | . | . | / | / | / | /
COc1ccc(CN(C)CCCn2ccc(NC(=O)OCc3ccccc3)nc2=O)cc1OC | . | . | / | . | . | / | / | / | /
O=[N+]([O-])c1cn(Cc2ccccc2)cn1 | . | . | . | . | . | / | / | / | /
NC(=O)[C@H]1CC2(CC(c3cccc(NC(=O)CC(c4ccccc4)c4ccccc4)c3)=NO2)CN1C(=O)CC(c1ccccc1)c1ccccc1 (stereo not given in full) | . | 16 | 17 | 31 | . | . | . | 33 | 19
Cc1cc(F)cc(-c2cc(C(=O)NCc3ccccc3)[nH]n2)c1 | . | . | / | . | . | / | / | / | /
Cc1ccccc1-c1cc(C(=O)NCc2ccc(OC(F)(F)F)cc2)n(CC2CC(c3cccnc3)=NO2)n1 (stereo not given) | . | 10 | . | 21 | . | . | . | 25 | 13
CCOc1cccc(-c2cc(C(=O)NN)[nH]n2)c1 | . | . | . | . | . | / | / | / | /
O=[N+]([O-])c1ccc(S(=O)(=O)Nc2ccc(-c3csc(-c4ccccc4)n3)cc2)cc1 | / | 17.3 | / | 34.4 | / | . | . | 33.6 | 16.8
CCC(=O)Nc1ccc(C(=O)N/N=C/c2cccnc2)cc1 | . | . | . | . | . | / | / | / | /
O=C(N/N=C/c1ccc2c(c1)OCO2)c1sc2cc(Cl)ccc2c1Cl | . | . | . | . | . | / | / | / | /
CC(=O)Nc1ccc(NC(=O)CN(c2ccc(C34CC5CC(CC(C5)C3)C4)cc2)S(C)(=O)=O)cc1 | . | . | . | . | . | / | / | / | /
Cc1ccc(-c2cc(-c3ccc(C)cc3O)[nH]n2)cc1 | . | 12.0 | . | 33.3 | . | . | . | 25.1 | 14.1
COc1cc(C(C)=O)ccc1OCCCN1CCC(Cc2ccccc2)CC1 | . | . | . | . | . | / | / | / | /
O=C(NCCc1nc2ccccc2[nH]1)/C(=C/c1ccc2c(c1)OCO2)NC(=O)c1ccc(Cl)cc1Cl | . | . | . | 22 | . | 32 | . | / | /
Cc1cc(C)c(O)c(-c2n[nH]c3c2C(c2cccc(O)c2)N(Cc2ccco2)C3=O)c1 (stereo not given) | . | 21 | . | 37 | . | . | . | 48 | 23
Cc1cc(O)ccc1Nc1nc(-c2cccnc2)cs1 | . | . | . | . | . | / | / | / | /
